AmpC inh no detg = inhibitors of E. coli AmpC beta-lactamase without detergent; Potency, µM (highest dose often 57.1 µM), without a hit: top-dose activity change, negative = inhibition, usual class: inhibitors; 330,000 tested, 0.52% active; P00811; AmpC nitrocefin hydrolysis, absorbance 480 nm, 0.0001% Triton;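 further: plate controls were no compound for no effect and no enzyme for full effect; nearly all actives have a fitted effect of over 20% in size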
Target sequence (P00811 whole entry, looked up): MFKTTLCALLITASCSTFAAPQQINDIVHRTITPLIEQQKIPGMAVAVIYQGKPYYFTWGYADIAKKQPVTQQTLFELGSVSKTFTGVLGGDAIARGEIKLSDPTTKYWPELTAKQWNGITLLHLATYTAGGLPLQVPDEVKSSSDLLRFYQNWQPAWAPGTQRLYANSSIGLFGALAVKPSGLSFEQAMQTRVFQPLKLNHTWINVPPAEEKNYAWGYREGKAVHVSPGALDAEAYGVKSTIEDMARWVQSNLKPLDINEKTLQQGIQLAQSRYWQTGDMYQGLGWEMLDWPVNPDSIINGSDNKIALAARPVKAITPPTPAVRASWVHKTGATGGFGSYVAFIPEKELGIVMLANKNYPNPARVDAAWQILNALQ
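AmpC (5.3 nM in the dispensed reagent) in 20 mM phosphate pH 7.0 with 0.01% (detergent screen) or 0.0001% Triton X-100 was preincubated with compounds for 15 min at room temperature. Nitrocefin was then added from an 800 uM solution, and hydrolysis was followed at 480 nm.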
AmpC inh detg = AmpC beta-lactamase inhibition with detergent present. P00811. AmpC hydrolysis of nitrocefin, absorbance 480 nm, 0.01% Triton. Potency, µM (series often up to 114 µM), inactives show top-dose activity change, negative = inhibition, hits mostly inhibitors. 370,000 tested, 0.041% active. AID 485294;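 further: 0% = no-compound wells and -100% = no-enzyme wells; nearly all actives have a fitted effect of over 25% in size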
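AmpC (5.3 nM in the dispensed reagent) in 20 mM phosphate pH 7.0 with 0.01% (detergent screen) or 0.0001% Triton X-100 was preincubated with compounds for 15 min at room temperature. Nitrocefin was then added from an 800 uM solution, and hydrolysis was followed at 480 nm.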
Numbers without * were called inactive; ? = inconclusive; · = no result shown. This excerpt belongs to a sample that is enriched for hits. The call rests on the fitted dose curve; in most records, active means well fitted curve in the direction sought with a large enough effect; inconclusive means small, poorly fitted or top-dose-only effect, or another doubt; inactive means no such curve, though single readings can be large; an effect the other way counts as inactive or inconclusive. Potency means the concentration at half of the fitted maximal effect.

SMILES	AmpC inh no detg	AmpC inh detg
O=C(N/N=C/c1ccc[nH]1)c1cc2ccccc2cc1O	14µM*	-7%
CCN(CC)c1ccc(NC(=O)CSc2nc3ccccc3c(=O)[nH]2)cc1	20µM*	?
COc1ccc(S(=O)(=O)N2CCOCC2)cc1C(=O)NCC(c1ccco1)N1CCCC1 (stereo not given)	-10%	0%
COC(=O)c1ccc(CN(c2ccc(C(=O)O)c(O)c2)S(=O)(=O)c2ccc(Cl)c([N+](=O)[O-])c2)cc1	7.9µM*	-4%
Cc1ccccc1OCC(=O)OCC(=O)Nc1cc(S(=O)(=O)N2CCCCC2)ccc1Cl	32µM*	?
Cc1ccc(C)c(N2CCN(C(=O)CCc3c(C)nn(-c4ccc(N5CCCC5)nn4)c3C)CC2)c1	·	-4%
CCN(CC)S(=O)(=O)c1cccc(NC(=O)CCNC(=O)c2ccc([N+](=O)[O-])cc2)c1	-4%	2%
Cc1nn(CCCC(=O)NCCc2ccc(Cl)cc2)c(=O)c2c1sc1ccccc12	·	-1%
Cc1ccccc1NC(=O)Cc1nc(COC(=O)c2ccc(Cl)c(S(N)(=O)=O)c2)cs1	35µM*	-15%
COc1ccc(S(=O)(=O)N2CCCC2C(=O)NCc2ccccc2Cl)cc1 (stereo not given)	5%	-1%
COc1cc(C2NC(=O)N(C)C3=C2C(=O)N(c2ccccc2)C3)ccc1O (stereo not given)	·	-3%
CCc1ccc(CNC(=O)c2cccc(-n3cnc4cccnc43)c2C)cc1	·	12%
COc1ccc(Cl)cc1C(=O)NCC(c1ccco1)N1CCCC1 (stereo not given)	0.16µM*	3%
O=C(/C=C/c1ccc([N+](=O)[O-])cc1)Nc1cccc(C(=O)Nc2ccccc2C(=O)O)c1	35µM*	5%
Cc1cc(C(=O)COC(=O)c2ccc(NC(=O)CC#N)cc2)c(C)n1CCc1ccc(F)cc1	-57%	-4%
Cc1cccc(/C=C/C(=O)c2cc(Br)ccc(=O)c2O)c1	32µM*	-8%
Cc1ccccc1CNC(=O)c1ccc2[nH]c(C)c(C)c2c1	·	-2%
CCCn1c(=O)n(-c2ccccc2)c(=O)c2sc3ccccc3c21	·	-8%
Cc1cccc(OCC(=O)NCc2ccc3c(c2)CCN3C(=O)c2ccccc2)c1	·	-6%
CNC(=O)c1ccc2nc(Cc3ccccc3)oc2c1	·	23%
COc1cc2c(cc1NC(=O)Nc1ccc(F)cc1)oc1ccccc12	14µM*	?
O=C(CSc1nc2ccccc2c(=O)[nH]1)Nc1ccc(Br)cc1	2%	1%
CCc1ccc2occ(CC(=O)Nc3ccc(OC)c(Cl)c3)c2c1	·	-8%
CC1=C(C(=O)Nc2ccccc2)C(c2ccccn2)n2nc(SCc3ccccc3Cl)nc2N1 (stereo not given)	·	2%
Cc1cc(=O)n(CC(=O)N2CCCc3ccccc32)c2c1c(C)nn2-c1cccc(F)c1	·	11%
SMILES	AmpC inh no detg	AmpC inh detg
Nc1ccccc1Nc1cc(-c2ccccc2)[nH]n1	1.1µM*	1%
N#CC1(C#N)CC(C=O)=C(N)C1(C#N)CC(=O)C12CC3CC(CC(C3)C1)C2 (stereo not given)	16µM*	-10%
Oc1ccc(CNc2ccc(C(F)(F)F)cc2Cl)c2cccnc12	-31%	-8%
CC(=O)c1cccc(NC(=O)CSc2nnc3ccc(-c4ccc(Cl)cc4)nn23)c1	·	0%
Cc1nn(-c2ccc(F)cc2)c(Cl)c1/C=N/NC(=O)c1ccc(O)cc1	-58%	-2%
COc1ccc(-c2nnnn2C(C)C)cc1	7%	-2%
Cc1cc(NC(=O)CSCC(=O)OCC(=O)Nc2ccc(OC(F)F)cc2)no1	-12%	1%
CSc1ccccc1NC(=O)c1noc2c1CCC2	-57%	25µM*
Cc1cccc(Cn2c(N(C)CCO)nc3c2c(=O)[nH]c(=O)n3C)c1	11µM*	?
O=C1c2ccccc2C(=O)N1OS(=O)(=O)c1ccccc1	-22%	45µM*
CCN1c2ccccc2-c2nc(SCC(=O)Nc3cccc(C)c3C)ncc2S1(=O)=O	·	0%
CC(C)(C)NS(=O)(=O)c1ccc(Oc2ncc(C(F)(F)F)cc2Cl)cc1	5µM*	-5%
N=C1/C(=C\c2ccc(-c3cccc(C(=O)O)c3)o2)C(=O)N=C2SC=C(c3ccccc3)N12	-38%	56µM*
Cc1ccc(C(=O)CC(=O)COc2ccc(Cl)cc2C)cc1	2.2µM*	?
CCCCCn1c(C(Cc2ccccc2)NC(=O)COC)nc2ccccc21 (stereo not given)	1.3µM*	?
CCc1cccc(C)c1NC(=O)COC(=O)c1c2c(nc3ccccc13)/C(=C\c1cccs1)CCC2	-49%	-4%
O=C(CCCN1C(=O)/C(=C/c2ccccc2Cl)SC1=S)NNC(=O)c1ccc(Cl)cc1	-19%	-9%
CC(C)(C)OC(=O)NCCc1nnc(S(=O)(=O)Cc2ccc(Cl)cc2Cl)o1	0.32µM*	?
O=C(NCCc1nc2ccccc2[nH]1)/C(=C/c1ccc2c(c1)OCO2)NC(=O)c1ccccc1	10µM*	-12%
Nc1ccccc1Nc1cc(-c2ccccc2)nn1-c1ccccc1	-34%	-13%
CCCCC(CC)CNC(=O)c1ccc2c(=O)n(CCOC)c(=O)[nH]c2c1 (stereo not given)	·	-7%
COc1cc(NC(=O)Cn2ccc3ccccc3c2=O)cc(OC)c1OC	·	-3%
CCOC(=O)c1cccc(NC(=O)CN2C(=O)CC(C)(C)Sc3ccccc32)c1	·	-7%
O=C(NCCc1nc2ccccc2[nH]1)/C(=C/c1ccc2c(c1)OCO2)NC(=O)c1ccccc1Cl	-35%	-6%
Cc1ccc(C2=CC(=O)C[C@H](c3ccc(Cl)cc3)C2)cc1	-10%	-3%
SMILES	AmpC inh no detg	AmpC inh detg
COc1cc(C2c3sc(=O)[nH]c3SC3C(=O)N(c4ccc(C)cc4)C(=O)C32)ccc1O (stereo not given)	-59%	4%
N#C/C(=C/c1ccc2c(c1)OCO2)C(=O)NCCc1c[nH]c2ccccc12	0.28µM*	6%
COc1ccc(C(=O)N=c2sc3c(C)ccc(OC)c3n2C)cc1	1.1µM*	?
CCn1c(=S)sc2c(=O)n(CC(=O)Nc3ccccc3)c(C)nc21	-26%	?
Cc1sc(-c2cc3c([nH]c2=O)CC(c2ccccc2)CC3=O)nc1-c1ccc(Cl)cc1 (stereo not given)	·	21%
CCC(=O)N1CCCc2cc(S(=O)(=O)N3CCC(C(=O)Nc4ccccc4CC)CC3)ccc21	·	1%
CCN(CC)S(=O)(=O)c1ccc(N2CCOCC2)c(NC(=O)c2ccccc2)c1	22%	-13%
O=C(c1ccc2c(c1)N(Cc1ccc(Cl)cc1)C(=O)c1ccccc1S2=O)N1CCC(Cc2ccccc2)CC1 (stereo not given)	·	-12%
CCCCNC(=O)C1C2C=CC3(CN(Cc4ccccc4Cl)C(=O)C13)O2 (stereo not given)	3%	-5%
N#Cc1c(SCc2ccccc2)sc(C(=O)c2ccccc2)c1N	-25%	0%
COc1ccc(/C=N/NC(=O)CCOc2ccccc2C)cc1OC	-1%	-15%
CCOc1ccc(NC(=O)Cn2c(=O)n(CCc3ccccc3)c(=O)c3c4c(sc32)CN(C(C)=O)CC4)cc1	·	18%

Compound activity as filed in PubChem BioAssay.
